According to PubChem BioAssay (EPA / NIEHS):
Active and inactive are the calls of the source. The calls were made as follows: active = hit-call score of the fitted dose curve at least 0.9, where 1 is the maximum; inactive = score below 0.9.

Columns and labels:
[1] = ATG_GRE_CIS: Attagene CIS-FACTORIAL HepG2 Assay for human Glucocorticoid Response Elements (GRE) (AID 2282947); conditions: HepG2 GRE cis-reporter, Attagene multiplex mRNA; actives raise or lower the signal
In short: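 Cells (HepG2) bearing transfected cis-promoter reporter transcription units were treated with chemical for 24 hours. Reporter mRNA was measured via RT-PCR with capillary electrophoresis, and activity was fitted in both directions relative to DMSO.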

[2] = ATG_ISRE_CIS: Attagene CIS-FACTORIAL HepG2 Assay for human Interferon Regulatory Factor 1 (IRF1) binding to an Interferon-Stimulated Response Element (ISRE) (AID 2282948); conditions: HepG2 ISRE cis-reporter (Attagene), mRNA transcription readout; actives raise or lower the signal
In short: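 Signal reflects induction or loss of ISRE-linked reporter mRNA in transiently transfected HepG2 cells after a 24 h treatment, detected by fluorescent RT-PCR fragments on capillary electrophoresis and normalised to DMSO.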

[3] = ATG_M_32_CIS: Attagene CIS-FACTORIAL HepG2 Assay for M32 Transcription Factor (Internal Marker) (AID 2282949); conditions: HepG2 Attagene cis-factorial M32 reporter, mRNA; actives raise or lower the signal;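 also: background control marker of the multiplexed CIS panel rather than a real target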
In short: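 HepG2 human liver cells transiently transfected with cis-promoter-driven multiple reporter transcription units, dosed 24 h. Reporter mRNA quantified by RT-PCR, FAM-labelled primer extension, HpaI digest and capillary electrophoresis; bidirectional fit versus DMSO baseline.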

[4] = ATG_M_06_CIS: Attagene CIS-FACTORIAL HepG2 Assay for M06 Transcription Factor (Internal Marker) (AID 2282950); conditions: HepG2 Attagene CIS-FACTORIAL M06 internal marker reporter; actives raise or lower the signal
In short: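 HepG2 liver cells, 24 h exposure. Reporter transcripts from transfected cis-element constructs quantified by RT-PCR/capillary electrophoresis fluorescence. Bidirectional curve fit against DMSO.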

[5] = target: Hepatocyte nuclear factor 6 (Homo sapiens) (UniProt Q9UBC0); assay: ATG_HNF6_CIS: Attagene CIS-FACTORIAL HepG2 Assay for human Hepatocyte Nuclear Factor 6 (HNF6) (AID 2282952); conditions: HepG2 Attagene cis-factorial HNF6 reporter transcription; actives raise or lower the signal
In short: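 Endogenous transcription factor activity in human HepG2 liver cells was captured through cis-regulated reporter constructs. After 24 h treatment, reporter mRNA was measured by RT-PCR with capillary electrophoresis, and activity was fitted in both directions relative to DMSO.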

[6] = target: Heat shock factor protein 1 (Homo sapiens) (UniProt Q00613); assay: ATG_HSE_CIS: Attagene CIS-FACTORIAL HepG2 Assay for human Heat Shock Transcription Factor 1 (HSE) (AID 2282953); conditions: HepG2 HSE cis-reporter, Attagene RNA transcription; actives raise or lower the signal
In short: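 Endogenous transcription factor activity captured via cis-promoter reporter units transfected into HepG2; treatment lasted 24 h. Fluorescence intensity of reporter fragments analysed with bidirectional curve fitting, DMSO baseline.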

[7] = ATG_MRE_CIS: Attagene CIS-FACTORIAL HepG2 Assay for human Metal Responsive Element (MRE) (AID 2282954); conditions: HepG2 MRE cis-reporter transcription, Attagene multiplex; actives raise or lower the signal
In short: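 Cells were transfected with cis-promoter reporter transcription units, then dosed for 24 h. RNA was reverse-transcribed, amplified, fluorescently labelled and resolved by capillary electrophoresis, and activity was fitted in both directions relative to DMSO.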

[8] = ATG_PBREM_CIS: Attagene CIS-FACTORIAL HepG2 Assay for human Phenobarbital-responsive Enhancer Module (PBREM) (AID 2282955); conditions: HepG2 PBREM cis-reporter, Attagene multiplexed transcription; actives raise or lower the signal
In short: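 Endogenous transcription factors in human liver HepG2 cells drive a PBREM cis-element reporter, whose transcript level after 24 h treatment is quantified by RT-PCR with capillary electrophoresis; activity fitted in both directions against DMSO.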

Chain of Hepatocyte nuclear factor 6 (Homo sapiens) (Q9UBC0 whole entry, looked up): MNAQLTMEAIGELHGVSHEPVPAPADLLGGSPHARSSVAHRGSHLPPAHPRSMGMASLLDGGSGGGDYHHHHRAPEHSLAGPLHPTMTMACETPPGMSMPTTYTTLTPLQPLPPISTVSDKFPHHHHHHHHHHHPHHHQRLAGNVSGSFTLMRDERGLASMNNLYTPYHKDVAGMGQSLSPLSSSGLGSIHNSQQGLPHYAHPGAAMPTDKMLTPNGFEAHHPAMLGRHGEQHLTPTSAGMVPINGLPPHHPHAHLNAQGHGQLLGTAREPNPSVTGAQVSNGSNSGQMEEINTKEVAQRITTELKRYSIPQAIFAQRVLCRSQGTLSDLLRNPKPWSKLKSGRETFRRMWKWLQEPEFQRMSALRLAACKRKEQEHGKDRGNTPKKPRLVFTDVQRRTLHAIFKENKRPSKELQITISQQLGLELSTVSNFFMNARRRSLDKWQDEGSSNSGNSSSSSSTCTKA
Chain of Heat shock factor protein 1 (Homo sapiens) (Q00613 whole entry, looked up, the tested form may be a part): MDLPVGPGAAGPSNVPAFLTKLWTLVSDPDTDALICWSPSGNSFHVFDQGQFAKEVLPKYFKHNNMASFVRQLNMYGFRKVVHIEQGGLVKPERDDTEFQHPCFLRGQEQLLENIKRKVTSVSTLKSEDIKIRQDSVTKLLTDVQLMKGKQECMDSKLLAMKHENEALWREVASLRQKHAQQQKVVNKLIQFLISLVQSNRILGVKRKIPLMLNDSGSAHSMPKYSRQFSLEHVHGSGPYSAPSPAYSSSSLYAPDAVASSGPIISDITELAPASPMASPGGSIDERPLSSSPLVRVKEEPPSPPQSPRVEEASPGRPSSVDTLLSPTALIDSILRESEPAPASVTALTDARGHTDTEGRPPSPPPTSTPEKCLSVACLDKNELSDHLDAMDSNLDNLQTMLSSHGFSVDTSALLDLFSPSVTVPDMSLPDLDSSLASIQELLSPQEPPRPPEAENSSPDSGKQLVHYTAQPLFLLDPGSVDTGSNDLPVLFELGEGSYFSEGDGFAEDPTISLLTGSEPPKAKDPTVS

Q: With `CC(=O)Nc1nnc(S(N)(=O)=O)s1` as the compound, how does the outcome [1] read?
A: Its outcome is “inactive”.

Q: And the outcome [2]?
A: The outcome was “inactive”.

Q: What about the outcome [3] of the same compound?
A: The outcome was “inactive”.

Q: And the outcome [4]?
A: Its outcome is “inactive”.

Q: What about the outcome [5] of the same compound?
A: The outcome was “inactive”.

Q: What about the outcome [6] of the same compound?
A: Its outcome is “inactive”.

Q: And the outcome [7]?
A: Its outcome is “inactive”.

Q: What about the outcome [8] of the same compound?
A: The outcome was “inactive”.

Q: With `C=CC(=O)OCCOC(=O)C=C` as the compound, how does the outcome [1] read?
A: Its outcome is “inactive”.

Q: What about the AC50 [2] of the same compound?
A: The AC50 was 25.6 µM (active).

Q: And the outcome [3]?
A: Its outcome is “inactive”.

Q: What about the outcome [4] of the same compound?
A: The outcome was “inactive”.

Q: And the outcome [6]?
A: Its outcome is “inactive”.

Q: And the AC50 [7]?
A: The AC50 was 27.5 µM (active).

Q: What about the outcome [8] of the same compound?
A: Its outcome is “inactive”.

Q: Which results are given for `Cc1ccc(C(C)c2ccc(C)c(C)c2)cc1C`?
A: AC50 [1]: 24.8 µM (active); outcome [2]: inactive; outcome [3]: inactive; outcome [4]: inactive; outcome [5]: inactive; AC50 [6]: 100 µM (active); AC50 [7]: 181 µM (active); outcome [8]: inactive

Q: Which outcome [1] does the source give for `C[C@]12CCC(=O)C=C1CC[C@@H]1[C@@H]2C(=O)C[C@@]2(C)[C@H]1CC[C@]2(O)C(=O)CO` here?
A: Its outcome is “inactive”.

Q: What about the outcome [2] of the same compound?
A: The outcome was “inactive”.

Q: What about the outcome [3] of the same compound?
A: Its outcome is “inactive”.

Q: And the outcome [4]?
A: The outcome was “inactive”.

Q: What about the outcome [5] of the same compound?
A: The outcome was “inactive”.

Q: What about the outcome [6] of the same compound?
A: Its outcome is “inactive”.

Q: And the outcome [7]?
A: The outcome was “inactive”.

Q: And the outcome [8]?
A: The outcome was “inactive”.

Q: Which outcome [1] does the source give for `CC(=O)NS(=O)(=O)c1ccc(N)cc1` here?
A: The outcome was “inactive”.

Q: What about the outcome [2] of the same compound?
A: Its outcome is “inactive”.

Q: And the outcome [3]?
A: Its outcome is “inactive”.

Q: And the outcome [4]?
A: Its outcome is “inactive”.

Q: What about the outcome [5] of the same compound?
A: Its outcome is “inactive”.

Q: And the outcome [6]?
A: Its outcome is “inactive”.

Q: And the outcome [7]?
A: The outcome was “inactive”.

Q: And the outcome [8]?
A: The outcome was “inactive”.

Q: Which results are given for `C[Si](C)O[Si](C)(C)O[Si](C)(C)O[Si](C)C`?
A: outcome [1]: inactive; outcome [2]: inactive; outcome [3]: inactive; outcome [4]: inactive; outcome [5]: inactive; outcome [6]: inactive; outcome [7]: inactive

Q: Which results are given for `CCCCCCCOC(=O)CCC`?
A: outcome [1]: inactive; outcome [2]: inactive; outcome [3]: inactive; outcome [4]: inactive; outcome [6]: inactive; outcome [7]: inactive; outcome [8]: inactive
